In PubChem BioAssay (Tox21):
Inconclusive results are not listed. A call without a number means that no potency is given here. Active and inactive are the calls of the source. The call rests on the fitted dose curve; in most records, active means well fitted cell-killing curve with a large enough effect in the repeat runs; inconclusive means weak or mixed curves, or effect the other way; inactive means flat fitted curve, though single readings scatter.

Assay: qHTS assay to identify small molecule agonists of the constitutive androstane receptor (CAR) signaling pathway - cell viability counter screen (AID 1224836); further: nearly all actives have a fitted effect of over 45% in size
Conditions: HepG2-CYP2B6-hCAR viability, CellTiter-Fluor, 23 h, PK11195 added to every well; series mostly up to 92.4 µM
Description: U.S. Tox21 Program National Center for Advancing Translational Sciences [NCATS] NIH Chemical Genomics Center [NCGC] U.S. Environmental Protection Agency [EPA] National Institutes of Environmental Health Sciences [NIEHS] National Toxicology Program [NTP] U.S. Food and Drug Administration [FDA] Tox21 Assay Overview: The constitutive androstane receptor (CAR) is a nuclear receptor which regulates multiple drug metabolizing enzymes (DMEs) and transporters. Activating CAR will generally increase the transcription and subsequent translation of CYP2B6 and CYP3A4. These two DMEs represent about 50% of the drug metabolizing potential in the body. […] Recently, there have also been studies performed indicating CARs role in energy metabolism and cancer therapy. Therefore, inducing CARs activity could have a potential effect on diabetes and cancer. Identifying environmental toxins and compounds which modulate CAR, through the use of the Tox21 10K compound collection, will be an important step in determining the toxicity and potential therapeutic effects these factors will have on the human body. To differentiate true CAR agonists from cytotoxic substances, the assay is multiplexed with a cell viability assay.
Tox21 Assay Protocol Summary: A double-stable (hCAR and CYP2B6-2.2kb) transfected cell line, derived from human hepatoma (HepG2) cells, was utilized for the duration of the quantitative high-throughput screens. The HepG2-CYP2B6-hCAR cells were dispensed at 2500 cells/4 uL/well in 1536-well white solid bottom plates using a Multidrop Combi. After the assay plates were incubated at 37 C/5% CO2 for 4 hrs, 23 nL of compounds at 15 concentrations (from 5-48 columns) or positive control (from 1 to 4 columns) were transferred to the assay plates using a Pintool station. One uL of PK11195 (final concentration = 0.75 uM) was added, using a Flying Reagent Dispenser, inside each well. After a 23 hr incubation period at 37 C/5% CO2, 1 uL of CellTiter-Fluor reagent was added into each well of the assay plates using a Flying Reagent Dispenser. The fluorescence intensity in the plates was then measured using a ViewLux plate reader.
Potency means the concentration at half of the fitted maximal effect.

| SMILES | Potency |
| --- | --- |
| CCCC(=O)Nc1ccc(O)c(C(C)=O)c1 | inactive |
| CCOc1ccc(N)c([N+](=O)[O-])c1 | inactive |
| CC(C)(C)Cl | inactive |
| COc1ccc(C(=O)Nc2nc3ccccc3c(NCc3ccccc3)c2C#N)cc1 | inactive |
| CCOC(=O)Cc1cccc2ccccc12 | inactive |
| CCOCC(O)COc1ccc(NC(=O)CC[S+](C)C)cc1 (stereo not given) | inactive |
| CN(C)CCN(Cc1ccsc1)c1ccccn1 | inactive |
| CCC(Cl)CCC(Cl)C(Cl)CC(Cl)C(Cl)C(Cl)CCl (stereo not given) | inactive |
| Cc1ccc(C(C)OC(=O)C2(C)CCC(C(=O)O)C2(C)C)cc1 (stereo not given) | inactive |
| COC(=O)c1ccc(I)cc1S(=O)(=O)NC(=O)Nc1nc(C)nc(OC)n1 | inactive |
| O=C(OCCc1ccccc1)c1ccccc1 | inactive |
| CN(C)CCN(Cc1ccc(Cl)cc1)c1ccccn1 | inactive |
| OCCNCc1ccccc1 | inactive |
| Cc1cc(C(=O)O)ccc1[N+](=O)[O-] | inactive |
| O=S(=O)(Oc1ccc(Cl)cc1)c1ccccc1 | inactive |
| CCC(=O)O[C@]1(C(=O)CCl)[C@@H](C)C[C@H]2[C@@H]3CCC4=CC(=O)C=C[C@]4(C)[C@@]3(F)[C@@H](O)C[C@@]21C | inactive |
| CC(=O)[O][Al][O]C(C)=O | inactive |
| OC(C#CCN1CCCC1)(c1ccccc1)c1ccccc1 | inactive |
| C#CCN(C)CCCOc1ccc(Cl)cc1Cl | inactive |
| ClCCOCCOCCCl | inactive |

| SMILES | Potency |
| --- | --- |
| CC(=O)c1ccc2c(c1)N(CCCN1CCC(CCO)CC1)c1ccccc1S2 | inactive |
| C=CC(=O)OCCOc1ccccc1 | inactive |
| O=C(c1ccc(F)cc1)C1CCN(CCn2c(=S)[nH]c3ccccc3c2=O)CC1 | inactive |
| CCC(C)(C)CC | inactive |
| O=C(O)c1ccc(S(=O)(=O)O)cc1C(=O)O | inactive |
| CCOC(=O)C1=C[C@]2(CC)CCCN3CCc4c(n1c1ccccc41)[C@@H]32 | inactive |
| Cc1ccc(C(=O)Oc2ccc(C(O)CNC(C)(C)C)cc2OC(=O)c2ccc(C)cc2)cc1 (stereo not given) | inactive |
| CN(C)CCCN1c2ccccc2Sc2ccccc21 | inactive |
| O=C1CCC(=O)O1 | inactive |
| COc1ccc(S(=O)(=O)N2C(=O)[C@@](c3ccccc3OC)(N3C[C@H](O)C[C@H]3C(=O)N(C)C)c3cc(Cl)ccc32)c(OC)c1 | 30.6 µM (active) |
| O=C(O)c1ccc(-n2nc(-c3ccccc3O)nc2-c2ccccc2O)cc1 | inactive |
| CCCCCCCCCCCC(=O)OC[C@@H](O)[C@H]1OC[C@H](OCCO)[C@H]1OCCO | inactive |
| CCCCCCCC/C=C\CCCCCCCC(=O)OCC | inactive |
| CCCCc1ncc(/C=C(\Cc2cccs2)C(=O)O)n1Cc1ccc(C(=O)O)cc1 | inactive |
| Cc1oc2c(NC(=O)c3c(Cl)cccc3Cl)cccc2c1C(C)(C)O | inactive |
| CCN(CC)CCNC(=O)c1cc(Br)c(N)cc1OC | inactive |
| CC(C)O.CC(C)O.CCOC(=O)/C=C(\C)O.CCOC(=O)/C=C(\C)O.[Ti] | inactive |
| CN1CCC(=C2c3ccccc3Sc3ccccc32)CC1 | inactive |
| O=C(Nc1ccc(S(=O)(=O)N2CCOCC2)cc1)c1cc(Cl)ccc1NS(=O)(=O)c1ccc(Cl)s1 | inactive |
| O=P(O)(OCc1ccccc1)OCc1ccccc1 | inactive |
